In the library only some 11% were active in any assay of this set; here they are far more common.
Pf growth 48h: Primary qHTS for delayed death inhibitors of the malarial parasite plastid, 48 hour incubation; Potency, µM (highest dose often 28.7 µM), without a hit: at the top dose activity change, negative = inhibition, actives largely listed as inhibitors; AID 504832, 2011; actives 5.9% (n = 310,000); P. falciparum luciferase growth in erythrocytes, 48 h
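Compounds are pin-transferred into medium, infected erythrocytes (2% hematocrit, 0.1% parasitemia final) are added, and plates sit one parasite generation at 37 C in 5% CO2. Detection reagent is then added and luminescence measured.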
AMA1-RON2 inh: qHTS for Inhibitors of AMA1-RON; Towards Development of Antimalarial Drug Lead: Primary Screen | Plasmodium falciparum AMA1 (3D7) - RON2 peptide interaction | actives 0.2% (n = 360,000) | Potency, µM (doses to about 58.2 µM), for the others: at the highest dose activity change, negative = inhibition, hits mostly inhibitors | AID 720542, 2013 | AlphaScreen AMA1-biotinylated RON2 peptide binding;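 note: 0% = vehicle wells and -100% = peptide control; nearly all actives have a fitted effect of over 45% in size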
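AMA1 (3D7) with his tag at 25 nM final met compounds first, then biotinylated RON2 peptide at 25 nM; detection used donor plus acceptor beads, 10 µg/mL apiece, read by AlphaScreen after 30 min at room temperature.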
Pf growth 96h: Primary qHTS for delayed death inhibitors of the malarial parasite plastid, 96 hour incubation. AID 504834, 2011. P. falciparum luciferase reporter growth, 96 h. Potency, µM (highest dose often 28.7 µM), inactives show top-dose activity change, negative = inhibition, usual class: inhibitors. actives 6.9% (n = 320,000)
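Readout is luminescence from an integrated firefly luciferase in P. falciparum. Red cells, 2% hematocrit and 0.05% parasitemia final, were cultured with compound through two parasite generations (96 hours) at 37 C, 5% CO2.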
HCV inhibitor: qHTS Assay for Inhibitors of Hepatitis C Virus (HCV); Potency, µM (series often up to 41.8 µM), for the others: at the highest dose activity change, negative = inhibition, actives largely listed as inhibitors; actives 3.4% (n = 340,000); AID 651820, 2012; Huh7.5.1 HCVcc-Cre infection, luciferase reporter, 44 h
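Cells (1,000/well) were plated 4 h before compound, then infected with HCVcc-Cre virus (~0.5 moi). After 44 h further culture, infection was read as luciferase luminescence following a 15 min substrate incubation at room temperature.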
* = called active by the depositor; ? = inconclusive; / = no result given; [ ] = another dose, or the depositor's remark. Calls come from the whole dose curve; as a rule, active = well fitted curve in the direction sought with a large enough effect; inconclusive = small, poorly fitted or top-dose-only effect, or another doubt; inactive = no such curve, though single readings can be large; an effect the other way counts as inactive or inconclusive. Unless noted, % is set by controls: 0 for no effect and ±100 for the full control effect; potency is the fitted concentration of half-maximal effect.

SMILES	Pf growth 48h	AMA1-RON2 inh	Pf growth 96h	HCV inhibitor
CCOc1cc2c(cc1OCC)-n1cccc1C(c1ccc(F)c(OC)c1)NC2 (stereo unspecified)	10µM*	-18%	-1%	-17%
CSc1ccccc1C(=O)NC1CCCc2ccccc21 (stereo unspecified)	-13%	-5%	?	-12%
CCc1cc2c(=O)c(-c3nc(C)cs3)c(CCCC(=O)O)oc2cc1O	3%	-1%	9.3µM*	5%
CC(=O)Nc1ccc(SC[C@H](Cc2ccccc2)N2CCN(CCc3ccccc3)CCC2=O)cc1	8.3µM*	-7%	2.9µM*	-10%
COc1cc([N+](=O)[O-])c(C(=O)N2CCOCC2)c([N+](=O)[O-])c1	-13%	10%	?	12%
COc1cc2c3nnc(-c4ccc(F)cc4)c-3cn(Cc3ccc(F)cc3)c2cc1OC	/	-29%	?	-20%
COc1ccc(C(CNC(=O)Cc2ccccc2)N2CCCCC2)cc1 (stereo unspecified)	-10%	6%	2%	15%
CN(C)CCCN(C(=O)c1ccc(S(=O)(=O)N2CCc3ccccc3C2)cc1)c1nc2ccc(F)cc2s1	13µM*	?	?	?
CC(O)CNc1nc2ccccc2n1CC(=O)N1CCN(Cc2ccccc2)CC1 (stereo unspecified)	-19%	0%	-3%	-18%
CCc1c(C)nc2ncnn2c1N1CCC(C(=O)Nc2ccc(C)cc2)CC1	?	9%	12µM*	?
Cc1ccc(Cc2nnc3n(-c4cccc(C)c4)nc(C(=O)c4ccccc4)n3c2=O)cc1	5.2µM*	1%	3.7µM*	-20%
COCCn1c(N)c(C(=O)NCC2CCCO2)c2nc3ccccc3nc21 (stereo unspecified)	?	29%	48%	-18%
COC(=O)[C@@]12C[C@@H](CC(=O)NCCC(C)C)C(=O)N(CCc3ccc(OC)c(OC)c3)C1=CCC(C)(C)C2	/	-11%	/	/
Cc1ccc(OC2CCN(C(=O)[C@H]3O[C@@H](n4ccc(N)nc4=O)[C@H](O)[C@@H]3O)CC2)cc1	/	-1%	/	/
O=C(Nc1ccc(Cc2nc3ccccc3s2)cc1)c1ccncc1	-20%	-3%	?	10µM*
Cc1cccc(N2CCN(C(=O)c3ccc(NS(=O)(=O)c4ccc5[nH]c(=O)[nH]c5c4)cc3)CC2)c1C	?	5%	8.3µM*	-16%
O=C1c2ccccc2C(=O)c2c(NCCCN(CCO)CCO)cccc21	?	?	45%	14µM*
CCOC(=O)C1CCN(c2c(NCc3ccc(C(=O)Nc4ccc(C)cc4)cc3)c(=O)c2=O)CC1	4.7µM*	-7%	4.1µM*	?
COC(=O)C1=C(c2ccccc2OCc2ccccc2)C[C@@H]2CC[C@H]1N2C(=O)NCc1ccc(C(C)(C)C)cc1	6.6µM*	-9%	?	?
CCC(C)n1c(SCC(=O)NC2CC2)nc2ccccc2c1=O (stereo unspecified)	/	-5%	/	/
Cc1c(CCN)ccc2c1[nH]c1ccccc12	10µM*	4%	?	-15%
COc1ccc(Oc2ccc3c(C(F)(F)F)cc(C(F)(F)F)nc3n2)cc1	-5%	-11%	-29%	-13%
CS(=O)(=O)N1CCC(C(=O)Nc2ccc(Cl)c(Cl)c2)CC1	-15%	-6%	418%	15%
CC(C)C[C@H](NC(=O)c1nc[nH]c1C(=O)N(C)Cc1ccccc1)C(=O)OC(C)(C)C	?	60%	7.4µM*	9%
CCN(CC)C(=O)C1=C(C)N(CCCN2CCCC2=O)C(=O)C(CC(=O)NCCCCc2ccccc2)C1 (stereo unspecified)	/	-3%	/	/
SMILES	Pf growth 48h	AMA1-RON2 inh	Pf growth 96h	HCV inhibitor
O=C(O)CC(NNC(=O)c1ccccc1)C(=O)Nc1cccc([N+](=O)[O-])c1 (stereo unspecified)	15%	90%	13%	15%
COc1ccc(OC)c(-n2c(SCC(=O)NCc3ccco3)nnc2-c2c[nH]c3ccccc23)c1	/	-20%	2.6µM*	-14%
CCCc1ccc(-c2ccc(-c3noc(-c4ccncc4)n3)cc2)nc1	0%	28%	10µM*	?
CON1C(=O)C(=O)N(OC)C(C)(C)C1C (stereo unspecified)	-1%	0%	45%	14%
COc1ccc(OC)c(NC(=O)c2ccc(-c3cccs3)cc2)c1	18%	28µM*	12%	?
Nc1nc(-c2ccc(Br)cc2)c(S(=O)(=O)c2ccccc2)s1	0%	4%	3%	-14%
O=C(CSc1ccc2ccccc2c1)Nc1ccc(S(=O)(=O)Nc2nccs2)cc1	4%	-2%	-5%	-6%
COC(=O)C1=C(c2ccc(-c3ccccc3)c(F)c2)C[C@@H]2CC[C@H]1N2C(=O)N1CCCCC1	10µM*	-6%	?	?
CCOc1ccc(NC(=O)Nc2cccn(Cc3ccccc3)c2=O)cc1	-15%	-18%	?	10µM*
CN(CCCS(=O)(=O)[O-])c1ccc(/C=C/c2ccc3ccccc3[n+]2C)cc1	24%	-1%	?	19%
Cc1ccc(S(=O)(=O)c2nc(Nc3ccccc3)sc2Cl)cc1	7%	-9%	0%	11µM*
Cc1cccc2sc(N(CCCN(C)C)C(=O)CN3C(=O)c4ccccc4C3=O)nc12	25%	0%	55%	-23%
Cc1ccc(Cl)cc1NC(=O)CCS(=O)(=O)c1ccc2c(c1)n(C)c(=O)c(=O)n2C	/	0%	/	/
CC(C)COc1ccc(C(=O)Nc2scc(-c3ccc(Cl)cc3Cl)c2C(N)=O)cc1	3.3µM*	-1%	?	13µM*
O=C(NCc1ccccc1Cl)C(=O)NCC1OCCCN1S(=O)(=O)c1cccs1 (stereo unspecified)	-22%	2%	2%	1%
C=CC(=O)NC(NC(=O)C=C)c1ccccc1F	?	-15%	9.3µM*	15%
COC(=O)C[C@@H]1C=C[C@H](NC(=O)c2cnccn2)[C@@H](CO)O1	/	3%	/	/
O=C(Nc1ccc(Cl)cc1)C1Cc2c(-c3cccc(F)c3)ccnc2O1 (stereo unspecified)	/	-5%	/	/
COc1cccc(-n2c(SC)nnc2-c2c[nH]c3ccccc23)c1	/	14%	4.7µM*	-24%
COC(=O)C1=C(c2ccc(F)cc2F)C[C@@H]2CC[C@H]1N2C(=O)NCc1ccc(C(F)(F)F)cc1	12µM*	3%	?	-27%
Cc1nn(Cc2ccc(C(=O)N3c4ccc(F)cc4CCC3C)o2)c(C)c1Br (stereo unspecified)	/	-14%	13µM*	-28%
O=C(CC1C(=O)N(c2ccc(Cl)cc2)C(=S)N1CCc1ccncc1)Nc1ccc(F)cc1 (stereo unspecified)	?	0%	?	20%
COc1ccccc1N(C)S(=O)(=O)c1ccc(C(=O)OCC(=O)NCc2ccco2)cc1	?	-2%	4%[5.75 µM]	10%
COCCCNC(=O)CCc1c(C)nc2c(c(C)nn2-c2ccccc2)c1C	?	4%	?	?

Source: PubChem
